A short description of assay [1]: qHTS assay to identify small molecule antagonists of the estrogen receptor alpha (ER-alpha) signaling pathway using the BG1 cell line in the presence of 0.1 nM 17-beta-estradiol - cell viability counter screen (AID 1259241). Note: nearly all actives have a fitted effect of over 40% in size. The method, boiled down: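 Live-cell protease activity (CellTiter-Fluor fluorescence, 30 min) was read in the same wells after VM7Luc4E2 cells had been exposed to compounds with 0.1 nM 17beta-estradiol for 22 hr at 37C.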
(In general: qHTS replaces the single test concentration by a dilution series.)

Assay [2] in a line: qHTS assay to identify small molecule HDAC inhibitors - cell viability counter screen (AID 1259365). Note: series mostly up to about 92 µM; nearly all actives have a fitted effect of over 50% in size. The method, boiled down: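 HCT-116 (wild type), 1,500 cells/well, overnight 37C/5% CO2; compound in DMSO 2hr; CellTiter-Glo 30min RT; luminescence read.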
Assay [3] is described as follows: qHTS assay to identify small molecule antagonists of the sonic hedgehog signaling (Shh) pathway - cell viability counter screen (AID 1259367). Note: nearly all actives have a fitted effect of over 55% in size. The method, boiled down: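 Viability was read by CellTiter-Fluor fluorescence in the same wells, reagent added 23 hr into compound treatment and incubated 1 hr at 37C. The 3T3 Gli1-Luc reporter cells (2,000/well) received conditioned medium after compound and ran 24 hr.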

Assay [4] is described as follows: qHTS assay to identify small molecule agonists of the sonic hedgehog signaling (Shh) pathway (AID 1259368; calls by dose curve;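 note: NIH/3T3-derived 3T3Gli1-Luc cells carrying a stable Gli1-driven firefly luciferase reporter; series mostly up to about 92 µM; nearly all actives have a fitted effect of over 15% in size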). The procedure, abridged: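 Hedgehog pathway agonism scored by increased firefly luciferase luminescence in 3T3Gli1-Luc cells treated 24 hr at 37 C; detection used a 30 min room-temperature reagent incubation.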
Assay [5] can be described thus: qHTS assay to identify small molecule antagonists of the sonic hedgehog signaling (Shh) pathway (AID 1259369; calls by dose curve; note: nearly all actives have a fitted effect of over 45% in size; note: potency is the fitted concentration of half-maximal effect). The procedure, abridged:
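NIH/3T3 stable Gli1-Luc clone, 2,000 cells/well, 4hr settle; cpd + conditioned medium 24hr; Luc reagent 30min RT; luminescence.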

Assay [6] deals with Estrogen receptor beta (Homo sapiens) (UniProt Q92731). Description: qHTS assay to identify small molecule agonists of the estrogen receptor beta (ER-beta) signaling pathway (AID 1259377; active = well fitted activation curve with a large enough effect in the signal ratio in the repeat runs, not every such curve was filed as active; the % refers to the signal ratio). The procedure, abridged: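 Beta-lactamase reporter readout: fluorescence of LiveBLAzer B/G FRET substrate after 2 h at room temperature, following 16 h compound treatment of ER-beta-UAS-bla HEK293T cells at 37C in 2% charcoal-stripped FBS medium.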
Chain of Estrogen receptor beta (Homo sapiens) (Q92731 whole entry, looked up): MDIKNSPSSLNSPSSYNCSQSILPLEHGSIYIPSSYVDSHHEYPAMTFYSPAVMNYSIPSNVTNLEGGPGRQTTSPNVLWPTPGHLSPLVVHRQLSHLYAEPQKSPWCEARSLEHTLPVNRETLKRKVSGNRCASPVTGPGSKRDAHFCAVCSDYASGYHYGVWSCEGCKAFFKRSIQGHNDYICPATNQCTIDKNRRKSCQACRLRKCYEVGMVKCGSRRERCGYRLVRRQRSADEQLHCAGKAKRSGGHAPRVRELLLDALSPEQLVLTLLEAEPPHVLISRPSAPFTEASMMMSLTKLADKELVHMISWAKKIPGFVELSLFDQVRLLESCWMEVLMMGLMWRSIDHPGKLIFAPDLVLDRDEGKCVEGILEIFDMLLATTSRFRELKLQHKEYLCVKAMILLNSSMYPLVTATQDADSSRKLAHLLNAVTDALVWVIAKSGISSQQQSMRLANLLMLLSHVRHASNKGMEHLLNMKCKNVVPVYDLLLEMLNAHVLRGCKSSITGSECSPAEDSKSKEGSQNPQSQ

The target is the same in assay [7]. Kind of assay: qHTS assay to identify small molecule antagonists of the estrogen receptor beta (ER-beta) signaling pathway (AID 1259378; active = well fitted inhibition curve with a large enough effect in the signal ratio in the repeat runs, not every such curve was filed as active; the % refers to the signal ratio). The method, boiled down:
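Antagonist mode: compounds added to beta-lactamase reporter HEK293T ER-beta-UAS cells stimulated with E2 (1nM final), 16 hr at 37C. LiveBLAzer B/G FRET substrate, 2 hours room temperature, fluorescence read-out.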

A short description of assay [8]: qHTS assay to identify small molecule agonists of the androgen receptor (AR) signaling pathway in the presence of an antagonist - cell viability counter screen (AID 1259379). Note: nearly all actives have a fitted effect of over 25% in size. Note: potency is the fitted concentration of half-maximal effect. The procedure, abridged: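 MDA-kb2 viability measured by CellTiter-Fluor fluorescence in the same wells as the luciferase signal; nilutamide 3.0uM final; 15-point compound titration; 16 hr at 37C.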

A short description of assay [9]: qHTS assay to identify small molecule agonists of the estrogen receptor beta (ER-beta) signaling pathway - cell viability counter screen (AID 1259380). Note: nearly all actives have a fitted effect of over 30% in size. Note: potency is the fitted concentration of half-maximal effect. The method, boiled down: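 Measured: luminescence from CellTiter-Glo after 30 min at room temperature, added to wells already read for the LiveBLAzer FRET reporter (2 hr substrate); ER-beta-UAS-bla HEK293T cells had 16 hr compound treatment at 37C, 5% CO2.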

A short description of assay [10]: qHTS assay to identify small molecule antagonists of the estrogen receptor beta (ER-beta) signaling pathway - cell viability counter screen (AID 1259382). Note: nearly all actives have a fitted effect of over 55% in size. Note: potency is the fitted concentration of half-maximal effect. The procedure, abridged: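 Readout: luminescence, CellTiter-Glo, same wells as bla assay. System: ER-beta-UAS-bla GripTite HEK293T, 2% charcoal-stripped FBS. Exposure: compounds plus 1nM 17-beta-estradiol, 16 hr, 37C.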

The target in assay [11] is Estrogen receptor (Homo sapiens) (UniProt P03372). Description: qHTS assay to identify small molecule agonists of the estrogen receptor alpha (ER-alpha) signaling pathway in the presence of an antagonist (AID 1259383; calls by dose curve; note: top concentration of the series differs between compounds; nearly all actives have a fitted effect of over 15% in size). The procedure, abridged: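 Quantitative HTS confirmation: compounds titrated at 15 concentrations onto estrogen-deprived VM7Luc4E2 cells carrying a four-ERE luciferase construct, with ICI-182,780 present at 10.0nM final. Signal is luminescence after 22hr exposure.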
Chain of Estrogen receptor (Homo sapiens) (P03372 whole entry, looked up): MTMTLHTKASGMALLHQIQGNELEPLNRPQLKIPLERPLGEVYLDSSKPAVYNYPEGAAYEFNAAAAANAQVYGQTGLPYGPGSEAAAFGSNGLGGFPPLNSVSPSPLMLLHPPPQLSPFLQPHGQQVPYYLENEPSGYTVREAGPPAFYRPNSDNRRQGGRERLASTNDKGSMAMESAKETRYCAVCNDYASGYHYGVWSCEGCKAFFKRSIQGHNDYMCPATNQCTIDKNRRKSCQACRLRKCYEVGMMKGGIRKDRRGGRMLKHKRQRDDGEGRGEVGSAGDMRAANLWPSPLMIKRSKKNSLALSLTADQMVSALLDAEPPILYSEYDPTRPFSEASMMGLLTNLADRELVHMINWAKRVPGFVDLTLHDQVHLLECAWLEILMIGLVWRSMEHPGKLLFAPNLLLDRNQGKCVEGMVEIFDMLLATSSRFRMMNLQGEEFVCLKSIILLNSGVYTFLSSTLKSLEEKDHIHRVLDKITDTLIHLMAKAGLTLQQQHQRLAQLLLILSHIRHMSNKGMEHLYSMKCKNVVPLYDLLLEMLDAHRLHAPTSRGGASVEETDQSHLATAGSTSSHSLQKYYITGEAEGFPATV

Assay [12] in a line: qHTS assay to identify small molecule agonists or antagonists of the thyroid stimulating hormone receptor (TSHR) signaling pathway - wild type cell line counter screen (AID 1259384; calls by dose curve). The procedure, abridged: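 Counter screen in untransfected Hek293: compounds (15-point titration, triplicate) plus phosphodiesterase inhibitor Ro20-1724 added after 18 h plating; 30 min RT. Intracellular cAMP via competitive d2/cryptate immunoassay, 1 h incubation.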

The target of assay [13] is Thyrotropin receptor (Homo sapiens) (UniProt P16473). Description: qHTS assay to identify small molecule antagonists of the thyroid stimulating hormone receptor (TSHR) signaling pathway (AID 1259385; calls by dose curve; note: nearly all actives have a fitted effect of over 20% in size). The procedure, abridged: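 Antagonist mode: compound-treated TSHR-expressing HEK293 cells were stimulated with 1.5 ng/mL TSH (final) in presence of Ro20-1724 for 30 min at RT. HTRF cAMP detection after 1 h; each compound tested at 15 concentrations, triplicate.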
Chain of Thyrotropin receptor (Homo sapiens) (P16473 whole entry, looked up): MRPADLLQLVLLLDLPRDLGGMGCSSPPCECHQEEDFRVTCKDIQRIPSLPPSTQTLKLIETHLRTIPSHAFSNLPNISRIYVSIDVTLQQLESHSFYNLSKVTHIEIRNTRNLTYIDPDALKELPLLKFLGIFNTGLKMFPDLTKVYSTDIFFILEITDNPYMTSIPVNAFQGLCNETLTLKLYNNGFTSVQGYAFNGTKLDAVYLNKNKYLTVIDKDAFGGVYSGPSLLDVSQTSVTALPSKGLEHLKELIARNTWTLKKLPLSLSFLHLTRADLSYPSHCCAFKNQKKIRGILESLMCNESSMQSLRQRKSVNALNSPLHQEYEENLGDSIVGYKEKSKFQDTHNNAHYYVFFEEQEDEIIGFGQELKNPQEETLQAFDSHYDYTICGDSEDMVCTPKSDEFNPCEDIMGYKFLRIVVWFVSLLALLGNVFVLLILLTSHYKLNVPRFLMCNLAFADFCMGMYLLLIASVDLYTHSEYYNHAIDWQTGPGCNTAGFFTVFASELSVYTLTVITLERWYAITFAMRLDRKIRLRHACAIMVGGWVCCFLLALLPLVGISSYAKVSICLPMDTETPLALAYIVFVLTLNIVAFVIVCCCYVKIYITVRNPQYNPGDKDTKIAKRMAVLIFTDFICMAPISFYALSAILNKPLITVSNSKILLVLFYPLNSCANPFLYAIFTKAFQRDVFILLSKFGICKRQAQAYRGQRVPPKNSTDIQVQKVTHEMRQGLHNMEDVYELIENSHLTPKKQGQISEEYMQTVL

Assay [14] has as its target Estrogen receptor (Homo sapiens) (UniProt P03372). Description: qHTS assay to identify small molecule antagonists of the estrogen receptor alpha (ER-alpha) signaling pathway using the BG1 cell line in the presence of 0.1 nM 17-beta-estradiol (AID 1259244). Note: nearly all actives have a fitted effect of over 50% in size. Note: potency is the fitted concentration of half-maximal effect. The procedure, abridged:
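Compounds were tested against 0.1 nM (final) 17beta-estradiol in VM7Luc4E2 cells, which express full-length ER-alpha and an ERE-luciferase reporter; luminescence was recorded following 22 h exposure.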

The nature of assay [15]: qHTS assay to identify small molecule HDAC inhibitors (AID 1259364).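 Note: wild-type HCT-116 cells with endogenous class I/II HDAC activity; top concentration of the series differs between compounds; nearly all actives have a fitted effect of over 45% in size.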 The method, boiled down:
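Screening used wild-type human colon HCT-116 cells incubated overnight, dosed with compounds for 2 hours, and assayed with a homogeneous luminogenic HDAC I/II reagent for 30 minutes at room temperature.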

Assay [16] is described as follows: qHTS assay to identify small molecule agonists of the sonic hedgehog signaling (Shh) pathway - cell viability counter screen (AID 1259366). Note: nearly all actives have a fitted effect of over 50% in size. Note: potency is the fitted concentration of half-maximal effect. The procedure, abridged:
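CellTiter-Fluor fluorescence read-out, 1 hr at 37C, added after 23hr compound exposure. Cells: 3T3 Gli1-Luc, an NIH/3T3 clone with stably integrated Gli1-Luc reporter, plated 4hr before compound.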

The nature of assay [17]: qHTS assay to identify small molecule antagonists of the androgen receptor (AR) signaling pathway using the MDA cell line in the presence of 0.5 nM R1881 - cell viability counter screen (AID 1259242). Note: nearly all actives have a fitted effect of over 45% in size. The method, boiled down:
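Concentration-response screen of compounds for toxicity in MDA-kb2 reporter cells: 16 hr at 37C with 0.5 nM R1881, endpoint live-cell protease fluorescence measured in the reporter wells.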

In assay [18] the target is Androgen receptor (Homo sapiens) (UniProt P10275). Description: qHTS assay to identify small molecule antagonists of the androgen receptor (AR) signaling pathway using the MDA cell line in the presence of 0.5 nM R1881 (AID 1259243). Note: nearly all actives have a fitted effect of over 50% in size. The procedure, abridged:
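With R1881 held at 0.5 nM (final), compound effects on MMTV-luciferase expression in MDA-kb2 cells were scored by luminescence after a 16 hr, 37C incubation.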

Assay [19] can be described thus: qHTS assay to identify small molecule phospholipidosis (PLD) inducers (AID 1259344; active = well fitted curve in the direction sought with a large enough effect; an effect the other way counts as inactive or inconclusive). The procedure, abridged:
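Phospholipid accumulation was scored by imaging: fixed, Hoechst-counterstained HepG2 cells stained with LipidTOX Red after 24 h compound exposure at 37 C. Read-outs were pit count and pit intensity per well or per cell, with amiodarone and DMSO controls.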

Assay [20] deals with Androgen receptor (Homo sapiens) (UniProt P10275). Kind of assay: qHTS assay to identify small molecule agonists of the androgen receptor (AR) signaling pathway in the presence of an antagonist (AID 1259381; calls by dose curve; note: nearly all actives have a fitted effect of over 15% in size). The method, boiled down:
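Luminescent ONE-Glo read, 30min at room temperature, follows 16hr compound exposure (15 concentrations) of MDA-kb2 cells at 37C, 0% CO2, with nilutamide added at 3.0uM final.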

Where “and” joins values, the source holds several entries; their conditions need not be identical. Equal entries are not always repeated. Results filed as inconclusive are left out. Some structures have more than one record in an assay (separate samples or runs), and their calls can disagree. Calls of active or inactive are those of the source. Unless noted, calls come from the whole dose curve; as a rule, active = well fitted curve in the direction sought with a large enough effect in the repeat runs; inconclusive = weak or mixed curves; inactive = no such curve, though single readings can be large; an effect the other way counts as inactive or inconclusive.

Chain of Androgen receptor (Homo sapiens) (P10275 whole entry, looked up): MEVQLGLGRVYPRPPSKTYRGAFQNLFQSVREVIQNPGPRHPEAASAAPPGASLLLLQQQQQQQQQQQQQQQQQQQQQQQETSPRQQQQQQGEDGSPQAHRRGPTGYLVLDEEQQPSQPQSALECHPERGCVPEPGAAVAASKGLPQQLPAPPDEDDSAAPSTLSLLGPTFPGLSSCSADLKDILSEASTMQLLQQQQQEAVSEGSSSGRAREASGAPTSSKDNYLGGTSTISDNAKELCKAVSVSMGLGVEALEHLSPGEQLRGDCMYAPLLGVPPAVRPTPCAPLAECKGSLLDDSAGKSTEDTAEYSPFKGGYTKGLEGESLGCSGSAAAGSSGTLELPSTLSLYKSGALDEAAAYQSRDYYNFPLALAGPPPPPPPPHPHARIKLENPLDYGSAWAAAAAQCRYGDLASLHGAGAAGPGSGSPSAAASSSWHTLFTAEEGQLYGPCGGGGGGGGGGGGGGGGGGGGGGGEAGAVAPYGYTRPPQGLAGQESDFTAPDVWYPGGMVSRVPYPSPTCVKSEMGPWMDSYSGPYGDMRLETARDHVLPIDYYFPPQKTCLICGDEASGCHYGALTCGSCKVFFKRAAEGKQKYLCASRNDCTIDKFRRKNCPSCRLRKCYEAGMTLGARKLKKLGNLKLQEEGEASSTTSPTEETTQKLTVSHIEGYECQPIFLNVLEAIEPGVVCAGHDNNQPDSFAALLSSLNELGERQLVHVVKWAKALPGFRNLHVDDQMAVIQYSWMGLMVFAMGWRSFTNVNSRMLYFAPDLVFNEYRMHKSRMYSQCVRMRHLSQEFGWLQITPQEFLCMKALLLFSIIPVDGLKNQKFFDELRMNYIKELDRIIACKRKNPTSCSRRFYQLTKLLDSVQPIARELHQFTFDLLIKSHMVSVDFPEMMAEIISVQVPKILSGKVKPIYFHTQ

Consider `O=C(CCl)CCl`, for which the Potency result in assay [1], in assay [2], in assay [3], in [4], in assay [6] and in [7] was “inactive” throughout. In addition, the Potency result in assay [9], in assay [10], in assay [11] and in assay [13] was “inactive” in each case. Besides, the Potency in assay [5] is 19.3 µM (active); in [8], 63.4 µM (active) and 48.6 µM (active). In addition, in assay [12], the call was inactive.
Take `C1CS1`: the Potency result in assay [1], in [14], in [15], in [2], in assay [16] and in assay [3] was “inactive” each time. Besides, the Potency entry in assay [4], in assay [5], in assay [8], in assay [9], in assay [10] and in assay [11] was “inactive” throughout. For the same molecule, the Potency entry in assay [13] was “inactive”. Further, the result in [12] was inactive.
Consider `CC(C)(C)NCC(O)c1cc(Cl)c(N)c(C(F)(F)F)c1` (centres undefined), for which the Potency result in assay [17], in assay [18], in [14], in [15], in assay [2] and in assay [4] was “inactive” in each case. Besides, the Potency entry in assay [5], in assay [6], in [8], in assay [9], in [20] and in assay [10] was “inactive” throughout. Besides, the Potency result in assay [11] and in assay [13] was “inactive” each time. For the same molecule, the outcome in [19] was inactive. In assay [16], the Potency was 7.5 µM (active).
For the molecule `CC(C)c1ccc(OP(=O)(Oc2ccc(C(C)C)cc2)Oc2ccc(C(C)C)cc2)cc1`, the Potency entry in assay [1], in assay [15], in [2], in [16], in [3] and in [4] was “inactive” each time. Also, the Potency entry in assay [8], in assay [11] and in assay [13] was “inactive” each time. The Potency is 13.8 µM (active) and 12.2 µM (active) and 15.3 µM (active) in [5]; 21.8 µM (active) and 27.3 µM (active) and 21.7 µM (active) in assay [9]; 27.5 µM (active) and 30.6 µM (active) in assay [10]. The outcome in [12] was inactive.
On to `NC(=S)c1c(Cl)cccc1Cl`, for which the Potency result in [1], in [14], in [15], in [2], in assay [16] and in assay [3] was “inactive” throughout. The Potency entry in assay [4], in assay [5], in [6], in assay [7], in assay [8] and in assay [9] was “inactive” each time. Further, the Potency result in assay [10], in assay [11] and in assay [13] was “inactive” each time. Further, the molecule was classed as inactive in assay [12].
For `N#CC(C#N)=C(C#N)C#N`, the Potency result in [1], in assay [14], in [2], in [4], in assay [6] and in assay [7] was “inactive” in each case. The Potency result in [9], in assay [10] and in assay [11] was “inactive” in each case. Further, in assay [5], the Potency is 14.3 µM (active). In [12], the molecule was called inactive.
In the case of `O=C(Cc1ccccc1)OCCc1ccccc1`, the Potency entry in [1], in [14], in [2], in assay [16], in assay [3] and in assay [4] was “inactive” each time. In addition, the Potency entry in [5], in [6], in [7], in assay [8], in assay [9] and in assay [10] was “inactive” in each case. The Potency result in assay [11] and in assay [13] was “inactive” in each case. In addition, the outcome in [12] was inactive.
In the case of `CCCCC#N`, the Potency entry in assay [1], in assay [15], in assay [2], in [16], in assay [3] and in [4] was “inactive” each time. Also, the Potency result in assay [5], in assay [8], in [9], in [10], in [11] and in assay [13] was “inactive” each time. Besides, the call in assay [12] was inactive.
For the molecule `CCCCNC(=O)OCC#CI`, the Potency in [14] is 12.1 µM (active) and 48.6 µM (active); in [16] it was 60.8 µM (active) and 30.6 µM (active); in [5], 2.16 µM (active) and 7.7 µM (active); in assay [8], 60.8 µM (active) and 68.6 µM (active); in assay [9], 60.8 µM (active) and inactive. The Potency result in assay [15], in assay [2], in assay [4], in assay [6], in assay [7] and in [10] was “inactive” in each case. Besides, the Potency entry in assay [11] and in assay [13] was “inactive” in each case.

For the origin of these results see PubChem BioAssay (Tox21).
